Consider 7 sequences from the supplement of paper PMC6555819.

Test in all cases: PBM binding z-score (relative to random genomic background probes); higher = stronger binding; sequences stand for … in GC…GCGATTGACAGCGTAGAATGAAGG
Test [1] relates to PPARg:RXRa DBDmut IVT, anti-RXR (DBD mutation: RXRa K156A/R161A, NR concentration 270 nM, RXRa partner concentration 90 nM). The method in brief:
(§1)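 Custom Agilent 4×180K protein-binding microarrays carried double-stranded probes. Their 34-nt variable regions held direct-repeat seeds, single-nucleotide variants, half-site ablations and random human genomic background sequences. Arrays were incubated 1 h with ligand-free nuclear receptor dimers in PBS pH 7.4, 2% milk, 0.02% Triton X-100, 1 mM DTT, 0.2 mg/mL BSA and 0.4 mg/ml salmon testes DNA. Antibodies against each partner (one per run) detected binding, and scanned fluorescence was regression-normalized. Binding z-scores use random background probes as reference.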

In test [2] the test system is PPARg:RXRa IVT, anti-PPARg (NR concentration 270 nM, RXRa partner concentration 90 nM). The method, boiled down:
as §1

Test [3] relates to PPARg DBDmut:RXRa IVT, anti-PPARg (DBD mutation: PPARg1 K132A/R137A, NR concentration 270 nM, RXRa partner concentration 90 nM). The method, boiled down: as §1
The test system of test [4] is PPARg DBDmut IVT, anti-PPARg (DBD mutation: PPARg1 K132A/R137A, NR concentration 270 nM). The method, boiled down: as §1
The subject of test [5] is PPARg homodimer (NR concentration 180 nM). The method, boiled down: as §1
The test system of test [6] is PXR:RXRa (NR concentration 270 nM, RXRa partner concentration 90 nM). The method in brief: as §1
Test [7] concerns PXR homodimer (NR concentration 270 nM). The method, boiled down: as §1
Test [8] concerns RARa:RXR (NR concentration 270 nM, RXRa partner concentration 90 nM). The method in brief:
as §1

Test [9] relates to RARa homodimer (NR concentration 270 nM). The method in brief: as §1
The subject of test [10] is RARb:RXRa (NR concentration 270 nM, RXRa partner concentration 90 nM). The method in brief: as §1
The test system of test [11] is RARb homodimer (NR concentration 270 nM). The method in brief:
as §1

Test [12] has as its system RARg:RXRa (NR concentration 270 nM, RXRa partner concentration 90 nM). The method, boiled down:
as §1

Test [13] relates to RARg homodimer (NR concentration 270 nM). The method, boiled down:
as §1

The subject of test [14] is RXRa DBDmut IVT, anti-RXR (DBD mutation: RXRa K156A/R161A, NR concentration 90 nM). The method, boiled down: as §1
The subject of test [15] is RXRa homodimer (NR concentration 180 nM). The method, boiled down: as §1
For test [16], the system named is THRa:RXRa (NR concentration 90 nM, RXRa partner concentration 90 nM). The method, boiled down:
as §1

The test system of test [17] is THRa homodimer (NR concentration 90 nM). The method, boiled down:
as §1

The subject of test [18] is VDR homodimer (NR concentration 270 nM). The method in brief:
as §1

Regarding CCTAGTCGGTCAGGAGGTCACACACCGGATATGA, the PBM binding z-score in test [1] was 2.85; in test [2], 4.85; in test [3], 0.312; in test [4], 0.324; in test [5], 4.25; in [6], 4.34. Also, the PBM binding z-score amounted to 1.2 in test [7]; 5.23 in test [8]; 2.27 in [9]; 4.25 in [10]; 4.67 in test [11]; 5.93 in test [12]. Also, the PBM binding z-score in [13] is 5.46; in [14], 0.219; in [15], 4.75; in test [16], 3.37; in test [17] it was 2.55; in test [18], 2.83.
On to CCTTACGGGTCGCGAGGTTATAGCACGACGAGCG, for which the PBM binding z-score in test [1] is 0.357; in [2], 1.14; in test [3], -0.25; in test [4], -0.857; in test [5], 1.41; in [6], 2.63. In addition, the PBM binding z-score is -0.189 in test [7]; 3.62 in test [8]; -0.132 in [9]; 2.23 in [10]; 1.57 in test [11]; 3.39 in [12]. Further, the PBM binding z-score came to 2.09 in test [13]; 0.0933 in test [14]; 4 in test [15]; 2.25 in [16]; 0.349 in test [17]; 0.904 in test [18].
For GCTAGCAGGCCAATTGGGTCACTCAATGACGGGC, the PBM binding z-score in test [1] is 2.36; in [2], 3.11; in test [3] it was -0.977; in test [4] it was -0.884; in test [5] it was -0.0833; in test [6] it was 0.184. In addition, the PBM binding z-score in test [7] is -0.704; in test [8], 0.585; in test [9] it was -0.664; in test [10], 1.54; in test [11] it was 1.94; in test [12], 1.01. In addition, the PBM binding z-score was 1.15 in test [13]; -0.58 in [14]; 0.841 in [15]; 1.66 in test [16]; 0.0976 in test [17]; -0.328 in test [18].
As for TCATATAGGTAAATGCTAGGTGAAAGCCCGATCT, the PBM binding z-score in test [1] amounted to 3.61; in test [2] it was 2.73; in test [3], 0.828; in test [4] it was 0.941; in test [5], 0.598; in test [6], 0.505. In addition, the PBM binding z-score in test [7] is -0.0207; in [8], 1.05; in test [9], 0.798; in [10] it was 0.444; in test [11] it was 0.272; in [12], 0.503. In addition, the PBM binding z-score in test [13] was 0.325; in [14] it was 1.5; in test [15], 0.914; in test [16] it was 1.29; in test [17], 0.116; in [18], -0.161.
TCGAGTAGGTTAGTCCGGGCATTCAGCCAACATA: the PBM binding z-score in test [1] is 1.83; in test [2] it was 1.17; in test [3] it was -0.501; in [4] it was -0.393; in test [5], -0.627; in test [6] it was -0.337. The PBM binding z-score in test [7] is -0.362; in test [8], -0.0826; in test [9] it was -1.14; in test [10], 0.232; in test [11], 0.125; in test [12] it was -0.242. For the same sequence, the PBM binding z-score was -0.282 in test [13]; 0.0956 in test [14]; -0.186 in test [15]; 0.527 in test [16]; -0.31 in [17]; -0.163 in [18].
Take TCTAGTTGGTCAAAGGTCAGACACTCGAAATGCG: the PBM binding z-score in test [1] was 3.43; in test [2], 5.86; in test [3] it was 1.03; in test [4], 0.417; in test [5], 4.36; in test [6], 4.74. Further, the PBM binding z-score in test [7] amounted to 1.67; in test [8], 6.17; in [9] it was 3.82; in test [10] it was 4.53; in test [11] it was 4.51; in [12], 6.12. Moreover, the PBM binding z-score in test [13] stood at 5.15; in test [14], 1.57; in [15], 6.68; in test [16] it was 3.09; in test [17], 1.49; in [18], 1.89.
Consider TCTCGGAGGACACGAAGGGTCAGAGCTCGACATC, for which the PBM binding z-score in test [1] was 1.38; in [2], 0.541; in test [3], -0.0647; in test [4], -1.25; in [5], 0.446; in test [6], 1.66. The PBM binding z-score in [7] was -0.67; in [8] it was 2.31; in test [9], -0.314; in test [10], 3.14; in test [11], 3.84; in test [12], 3.26. For the same sequence, the PBM binding z-score in test [13] came out at 3.44; in test [14] it was 0.595; in [15] it was 2.4; in test [16], 2.92; in test [17] it was 0.541; in [18] it was 0.624.
